# According to the supplement of paper PMC11417369:
# ± gives the standard deviation of the averaged measurements. The full ranking holds about 25,000 sequences; the median of “ln(normalized median fluorescence intensity)” is about 10, and the highest 2% start at about 12. Only a selection was taken, and the highest values are over-represented in it overall.
# Tested on: PfAP2-G AP2 domain (GST-tagged)
# Test: gcPBM binding intensity (ln(normalized median fluorescence intensity)); higher = stronger DNA binding
# Summary of the method: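 The highest Masliner-normalised natural-log median intensity across replicate spots of either probe orientation is reported as binding intensity. GST-tagged P. falciparum DNA-binding domains expressed in E. coli were applied for 1 h to an Agilent 4 × 180k array of primer-extended double-stranded 36-bp intergenic genomic probes plus negative controls, and bound protein was detected with Alexa488 anti-GST antibody and scanned at 488 nm.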
row,Sequence,gcPBM binding intensity (ln)
1,AAAAAACACCCATACACACACACACCGATATATATA [CACACA_site5808],10.1 ± 0.18
2,AAAGAATTTGCATATACACACAAAAAAATATATACA [CACACA_site386],10.03 ± 0.035
3,TGTTTATTTTTAAAAAGTACATATTTAAAAAACTTC [XGTACX_site271],11.4 ± 1
4,AAGGTATAATATATTTGTACATATACATTTTTGAAT [XGTACX_site6493],10.9 ± 0.61
5,GTAAGATTTCTTGTTGCATGCGGTAAAAAGTAAAAT [TGCATGCA_site469],10.6 ± 0.41
6,ATATAGAACACCTGTGCATGCAAGTGCTAAAAAATT [TGCATGCA_site213],10.2 ± 0.2
7,TTAGCTACACGCTAATGTACACAAATACAAAGAAAA [XGTACX_site3993],11.4 ± 0.71
8,TATACATATAAATTGTGTACACATATATATATATTT [XGTACX_site7875],11.6 ± 0.92
9,ATATAAAAATGTGTATGTACACACTTTATTTTTAAT [XGTACX_site5272],11.4 ± 0.74
10,ATATATATATATATATGTACGTAAACAAAAATTTAT [XGTACX_site6780],11.4 ± 0.91
11,ATATACTATATTTTAACACACAAAAAAAAAAAATAT [CACACA_site1091],9.985 ± 0.035
12,TATATATATATATATAGTACGCACACATAGTTGCAA [XGTACX_site5875],11.1 ± 0.67
13,TATATATTTTGTGTCTGTACACATATTATTAATTCC [XGTACX_site7507],11.4 ± 1
14,AAAAAAAAAAGGTGTACATGCAAAATAAATTCTTAA [TGCATGCA_site556],11.6 ± 1.1
15,AAATATATATATTTACGTACATATATACAAATAGAG [XGTACX_site6067],11.4 ± 0.81
16,TATATCTCTTTATTCACACATACGTTTTAAAATAAT [CACACA_site5542],10.2 ± 0.13
17,TCATAGTATAAACACACACACACACCCATATATATA [CACACA_site8512],10.2 ± 0.3
18,CATTATTATTAACATACACACGTGTTATATACCCCC [CACACA_site9365],11 ± 0.61
19,TTTTTATTTGGTTGTGTACACATATATATATATATA [CACACA_site5844],11.6 ± 0.94
20,TTTTTTCTTTTTATGTGTACTTATTTTATTTAATAA [XGTACX_site1080],11.7 ± 1.1
21,TACATACACAAATACACACACAAATACATACACAAA [CACACA_site704],10.2 ± 0.41
22,TAATATTCAATTATACGTACACATATATATATATAT [XGTACX_site4245],11.8 ± 1.1
23,TACATATACATATACACACACACACCCAAATAAATA [CACACA_site1344],10.3 ± 0.35

row,Sequence,gcPBM binding intensity (ln)
1,TACATACACGGACACACACACATATATATATATATA [CACACA_site5883],11.3 ± 0.88
2,TGGAAATTCTCAGGAGTGCATATTTGCAGTTTACGT [GTGCAC_site9768],10.3 ± 0.25
3,TAATGTATGAAATAAACACACAAGTAAGTACATAAA [CACACA_site2451],11.6 ± 0.98
4,TTTTATTATTTGTCTTGTACTCATTGTAAGAGTATG [XGTACX_site1538],11.4 ± 0.91
5,ATATAATAGTTATATTGTACATAAATTATACACCTT [XGTACX_site628],11 ± 0.5
6,TTATTTCTACCTTTTTGTACACATTATTATGAAACC [XGTACX_site5325],11.3 ± 0.81
7,TAGCGCATAAAAAAAAAAAAATATATACTAATAAAT [GTGCAC_negctrl_site276],9.57 ± 0.071
8,TAATAATAAATAAAATGTACATATGAACAAATAAGT [XGTACX_site6710],11.3 ± 0.61
9,AAAAAAATATAAATACGTACATATATATATATATAT [XGTACX_site432],11.5 ± 0.98
10,TTTGTTAATATAAAAACACACAAAAATAACATAAAA [CACACA_site2619],10.2 ± 0.22
11,TTTTAATTTTGTTGTTGTACAAATAACATGTGAGGG [XGTACX_site4401],11.2 ± 0.83
12,TCAGAGTGAAGTTATACACACATGGTTTTTTTTTTT [CACACA_site2116],9.875 ± 0.021
13,TTGTTTAAGTCACGAACACACATATATCATCAATTT [CACACA_site986],10.11 ± 0.071
14,CAACACTTATTGAAACGTACGCATATAGTTTCTTTT [XGTACX_site8960],11 ± 0.55
15,TATAATATGTTTGATGGTACACGTAAACACCTTGCA [XGTACX_site1643],11.1 ± 0.68
16,ATAATGACTAAATTTAAACACACAAGGGGAGTTTAC [CACACA_site8209],9.725 ± 0.007
17,TATTTTATATAAAGGTGTACTTATACAAAAATATAT [XGTACX_site7435],11.5 ± 0.88
18,TAAATTATAATATGCACACAAAATGTTATATTAAAA [CACACA_site376],9.97 ± 0.26
19,GTTCCATATATTACATGTACATATTTTTACATTTAA [XGTACX_site660],11.2 ± 0.72
20,ATTAAAAAAAAAAAAAAAAAACAAAAAAAAAAAAAA [CACACA_negctrl_site1187],9.62
21,GCATAAGAAATAAATAGTACACACATAGACACACAC [XGTACX_site3095],11.6 ± 0.85
22,AAAAATGAGTGACACACACACATATAAATATAAATA [CACACA_site7115],10.1 ± 0.25
23,TTTTATACATAAATGTGTACGTATATATAATGAATT [XGTACX_site2762],11.7 ± 1

row,Sequence,gcPBM binding intensity (ln)
1,ATGAACATGTGACAATGTACATTTATATCTTAAGAA [XGTACX_site4960],10.8 ± 0.43
2,TATGTATGCCTGTTTTGTACTTAAGAAAATGTTGCT [XGTACX_site8443],11 ± 0.57
3,TGTAGAGCGCAAAGTAGTACTACAAATTATGGAGGG [XGTACX_site3022],11.8 ± 1
4,TAATTATTTCGTATATTTGAATGGTACATGCTTATA [CACACA_negctrl_site1178],10.7 ± 0.6
5,AATAAATTCATGAATTGTACGTAATGATAACATGAA [XGTACX_site2591],11.3 ± 0.75
6,CATTTAAAATTTGTTTGTACATATATATATATATAT [XGTACX_site6729],11 ± 0.66
7,CATGTGCATATTAAATGTACATATATACATATATAC [XGTACX_site857],10.9 ± 0.58
8,ATGTTGTGTATATATACACACATACATATATATATA [CACACA_site8461],10.4 ± 0.43
9,TATACAATATTTATAACACACATATTTATATAAACT [CACACA_site6932],9.885 ± 0.078
10,TATATTTTTTTTGTGCGTACATACCATTTTAATAAT [XGTACX_site2751],11.7 ± 0.8
11,AAAATAAAATAAAATACACACATACATACATACAAA [CACACA_site5366],10.01 ± 0.028
12,ATATATATGGTCATTTGTACATATCGTGAGAGCTGC [XGTACX_site4117],11 ± 0.49
13,TGTGTCAAATAATTAATGTCATATATATTTTGTATA [CACACA_negctrl_site1479],9.675 ± 0.078
14,ATAATCACAAATAATTGTACATTTTGTTATATATAT [XGTACX_site7704],10.8 ± 0.45
15,ATTTTTATTAAAATATGTACGTATTTTACTCATACA [XGTACX_site5330],11.6 ± 0.8
16,ATATATTTTCAAAAAAGTAAATCAAAATAAATATAT [TGCATGCA_negctrl_site319],9.84 ± 0.085
17,ATTAAAAACGGGTGTACACATATATAAATATATATA [CACACA_site4539],11.7 ± 0.89
18,AATCAAAAAAAATGTTGTACGCCTAATTATAATTAA [XGTACX_site8906],11.6 ± 0.8
19,TAAATACATAGATGTACACACATTACAGATGTACAT [CACACA_site4692],11.7 ± 0.98
20,AATGTGCACACGCGTACACACAAAAAAAGAAAAAAA [CACACA_site7031],11.7 ± 1.1
21,TATTTGTTTTTATATAGTACATAAATATATATATAT [XGTACX_site7834],10.9 ± 0.61
22,AAAAAAAAAAAAACTACACACATACAAATATTTATA [CACACA_site5430],9.875 ± 0.035
23,ATACATATATACATACGTACTTATATACATATGTGC [XGTACX_site5268],10.9 ± 0.42

row,Sequence,gcPBM binding intensity (ln)
1,TTTATTTATATTTATACACACAAACATAATACTACT [CACACA_site7039],10.3 ± 0.28
2,ATAAATAAAGGACACACACACACACTAGAAAAAAAA [CACACA_site5450],11.2 ± 0.92
3,CATGCTTATATGTGCACACACAAAAGAAAAGAAAAA [CACACA_site1655],10.6 ± 0.62
4,AATAGTAATTTGAATACACACAATAATATATTTATA [CACACA_site7055],9.96 ± 0.042
5,AATAAATATAAAAATGCACACACACTAATAAAAAAA [CACACA_site8201],10.2 ± 0.13
6,AAAAAAAAAAAAAAAAGTACACAAATAGATTTATAT [XGTACX_site3727],11.6 ± 0.88
7,TGTATGATTATGTTGTGTACGTAAAATATGAAAAAT [XGTACX_site1720],11.5 ± 0.89
8,ATACATACATATATATGTACTTATATTTTACACATT [XGTACX_site1688],11.2 ± 0.75
9,ACACATACAACGTGGTGTACAAATAATTATAATCAA [XGTACX_site2287],11.1 ± 0.4
10,ATATACATATAGGATGCACACATAATTCAAATACAA [CACACA_site8120],10.1 ± 0.22
11,AATTCTTTTTTCAACACACACACACCCGAAAATATA [CACACA_site3111],10.3 ± 0.28
12,ATATATATTTTATATTGTACTTATTATTTTTAGGGC [XGTACX_site723],11.4 ± 0.81
13,CACATATATACACATACACACACACCCATACACCCA [CACACA_site8505],10.5 ± 0.39
14,ATTATGTTAAAAAGGCGTACATGTTATAAGGTCCTA [XGTACX_site344],11.7 ± 1.2
15,TTAAAAGAAAATAGGTGTACACATAATATATACATA [XGTACX_site7697],11.8 ± 1
16,TATATATAAGCGTGTACACATTCTGAGTGTTGTATA [CACACA_site4502],11.7 ± 1.1
17,TTTAAATTTTTATATTGTACTTTATTTATTTATTTA [XGTACX_site869],11.2 ± 0.85
18,TTTTTTTTTTTTTTTTTTTGTCTTATATATTACGGA [CACACA_negctrl_site322],9.64 ± 0.67
19,TGCCTATTTTGGATGTGTACACATATATATATTTAT [XGTACX_site6741],11.7 ± 0.88
20,TATATATATATATATAGTACATATTAATTAATTTAT [XGTACX_site8198],10.8 ± 0.63
